Hits are enriched below; roughly 19% of the tested compounds scored in any of these assays.
TDP1 block = inhibitors of human tyrosyl-DNA phosphodiesterase TDP1; Potency, µM (series often up to 130 µM), inactives show at the top dose activity change, negative = inhibition, most hits filed as inhibitors; Q9NUW8; recombinant TDP1, AlphaScreen DNA substrate cleavage; 350,000 compounds, 0.28% hits; also: potency is read from the fitted curve at half-maximal effect; nearly all actives have a fitted effect of over 40% in size
Target sequence (Q9NUW8 whole entry, looked up): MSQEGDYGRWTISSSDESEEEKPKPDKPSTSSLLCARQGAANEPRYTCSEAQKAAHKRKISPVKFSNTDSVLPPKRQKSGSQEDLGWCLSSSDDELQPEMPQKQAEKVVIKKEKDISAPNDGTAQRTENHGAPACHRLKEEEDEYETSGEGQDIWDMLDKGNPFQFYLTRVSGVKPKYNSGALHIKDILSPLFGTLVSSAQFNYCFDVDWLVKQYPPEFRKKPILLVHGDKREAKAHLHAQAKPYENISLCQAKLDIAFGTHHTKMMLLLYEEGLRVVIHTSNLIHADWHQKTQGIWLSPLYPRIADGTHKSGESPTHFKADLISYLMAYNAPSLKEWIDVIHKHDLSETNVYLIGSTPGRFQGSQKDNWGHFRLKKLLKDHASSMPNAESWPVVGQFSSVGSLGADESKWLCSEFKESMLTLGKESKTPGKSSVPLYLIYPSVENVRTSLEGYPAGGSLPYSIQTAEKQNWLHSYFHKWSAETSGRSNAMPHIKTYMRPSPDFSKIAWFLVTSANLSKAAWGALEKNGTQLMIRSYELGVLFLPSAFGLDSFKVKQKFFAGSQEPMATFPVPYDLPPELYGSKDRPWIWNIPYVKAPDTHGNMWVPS
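Recombinant human Tdp1 (E. coli-expressed, 1 nM final) preincubated with compounds 15 min at room temperature, then 5'-biotin/3'-phosphotyrosine-FITC DNA substrate (15 nM final) added for 5 min. AlphaScreen beads (10 ug/ml final) added 10 min; cleavage lowers signal.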
IL1B secr inh = inhibitors of inflammasome signaling (IL-1 beta secretion); THP-1 LPS/ATP IL-1B secretion, AlphaLISA, 16 h; stronger effect = lower value; activity change, % at 57.5 µM; 360,000 compounds, 4.7% hits; in the data active = activity change below about -50%; inconclusive = mostly about -30% to -49%
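Secreted IL-1B measured by AlphaLISA bead assay after 16 h compound exposure of THP-1 cells; compounds (final up to 57.5 uM) added 1 h before LPS (250 ng/mL) and ATP (1.25 mM) stimulation; lower signal means less secretion.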
ELG1 DNA repair = blocks ELG1-dependent DNA repair in HEK293T cells | HEK293T ELG1-luciferase reporter, luminescence, 16 h; DNA damage induced by 5-fluorouridine | Potency, µM (top dose mostly 46.1 µM), without a hit: top-dose activity change, negative = inhibition, actives largely listed as inhibitors | 330,000 compounds, 2.3% hits | AID 504467; also: potency is read from the fitted curve at half-maximal effect; nearly all actives have a fitted effect of over 55% in size
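DMSO vehicle served as the neutral condition. Each well held 2,000 cells given 5-fluorouridine plus compound; after 16 hr at 37 °C/5% CO2, ONE-Glo was added and luciferase measured 30 min later.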
Giardia kill = kills Giardia lamblia | Giardia lamblia trophozoite viability | activity change, % at 7.66 µM, hits read low | 340,000 compounds, 0.15% hits; in the data active = activity change below about -80%; inconclusive = between about -30% and that limit;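 also: parasites exposed to compound for two days anaerobically before the ATP read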
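Trophozoites 100 cells/well + cpd; 48 hrs, 37 deg C, anaerobic. ATPLite 1-Step added, 15-30 min RT, luminescence read (ATP-based viability).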
TDP1 cell CPT = DT40-hTDP1 cell growth loss with CPT. chicken DT40 Tdp1-/-;hTDP1 cells + 20 nM CPT, ATP luminescence, 48 h. Potency, µM (doses to about 46.2 µM), inactives show at the highest dose activity change, negative = growth inhibition, actives largely listed as inhibitors. 420,000 compounds, 12% hits; also: potency is read from the fitted curve at half-maximal effect; nearly all actives have a fitted effect of over 55% in size
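Chicken DT40 Tdp1-/- cells complemented with human TDP1, 400 cells/well, exposed to compounds plus 20 nM camptothecin for at least 48 h at 37 C; viability read as ATP content by CellTiter-Glo luminescence.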
DT40 TDP1 no CPT = qHTS for Inhibitors of human tyrosyl-DNA phosphodiesterase 1 (TDP1): qHTS in cells in absence of CPT; Potency, µM (doses to about 46.2 µM), without a hit: at the highest dose activity change, negative = growth inhibition, most hits filed as inhibitors; DT40 Tdp1-/- hTDP1 cells, no CPT, ATP luminescence, 48 h; AID 686978, 2013; 420,000 compounds, 15% hits; also: potency is read from the fitted curve at half-maximal effect; nearly all actives have a fitted effect of over 55% in size
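Compound effects on proliferation are scored in DT40 Tdp1-/-;hTDP1 cells in the absence of CPT. ATP levels (CellTiter-Glo luminescence) are recorded after a ≥48 hr, 37 °C incubation.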
Numbers without * were called inactive; ? = inconclusive; . = not tested or not shown; [ ] = dose if it differs, or a comment. Unless noted, calls follow the shape of the dose curve; as a rule, active = well fitted curve in the direction sought with a large enough effect; inconclusive = small, poorly fitted or top-dose-only effect, or another doubt; inactive = no such curve, though single readings can be large; an effect the other way counts as inactive or inconclusive. % is scaled to controls: 0 for no effect and ±100 for the full control effect.

SMILES | TDP1 block | IL1B secr inh | ELG1 DNA repair | Giardia kill | TDP1 cell CPT | DT40 TDP1 no CPT
Cc1ccc(C)c(OCCC(=O)OCC(=O)Nc2cccc(S(=O)(=O)N3CCCC3)c2)c1 | . | -4 | 4% | -2 | ? | -28%
CCc1c(C)nc2nncn2c1NCc1ccccc1 | 2% | . | . | . | ? | 16µM*
COc1cc(-c2nn3c(-c4ccccn4)nnc3s2)cc(OC)c1OC | 2% | . | -30% | . | . | .
CCOC(=O)CSc1cc(CS(=O)(=O)c2ccccc2)nc(-c2ccccc2)n1 | 3% | 33 | 0% | 2 | -10% | -27%
CC(=O)N1CCc2cc(C(=O)CN3CCN(c4ccccn4)CC3)ccc21 | -4% | 29 | ? | 11 | 12% | 9%
O=C(COc1cccc2ccccc12)N/N=C/c1ccncc1 | 5% | -1 | -13% | 8 | -19% | -21%
CCCCCOC(=O)CSc1ncnc2c1sc1nc(N3CCOCC3)c3c(c12)CCCC3 | -2% | . | . | . | 0% | -11%
COc1ccc(OCCN2CCN(S(=O)(=O)c3ccccc3C(F)(F)F)CC2)cc1 | 1% | 0 | ? | 11 | ? | ?
Nc1cc2c(cc1Cl)-c1ccc([N+](=O)[O-])cc1C2=NO | . | 3 | . | 13 | 8.2µM* | 7.3µM*
CCCC(O)(CCC)C(=O)NN1CCCCC1 | 1% | 20 | 10% | -11 | 23µM* | ?
CCN1CCN(C(=O)c2cc(-c3ccco3)nc3ccccc23)CC1 | -16% | 0 | ? | -8 | -6% | -4%
CSc1ccc(/C=C/c2nc3ccccc3n2S(=O)(=O)c2cccc(Cl)c2)cc1 | -5% | . | . | . | 13µM* | 10µM*
CN(CC(=O)Nc1cccc(F)c1)C(=O)CCc1nc2ccccc2c(=O)[nH]1 | 6%[0.505 µM] | 12 | 13% | -10 | ? | 1%
CCOC(=O)c1ccc(S(=O)(=O)N2CCN(C(C)=O)CC2)cc1 | -2% | 52 | 9% | -14 | -2% | -6%
COc1ccc2c(CNCc3cccs3)c(C(=O)O)n(Cc3ccc(F)cc3)c2c1 | 3% | . | . | . | 18µM* | 9.2µM*
COc1cccc(-c2cc(C(=O)N3CCN(c4ncccn4)CC3)c3ccccc3n2)c1 | 7% | ? | ? | -23 | ? | 23µM*
O=C1COc2ccc(C(=O)CSc3nnc(NCc4ccccc4)s3)cc2N1 | . | -21 | -20% | 39 | ? | 13µM*
CCCC(=O)N1CCN(c2ccc(NC(=O)C(C)(C)C)cc2Cl)CC1 | -1% | 0 | -9% | 9 | 21µM* | ?
CCc1ccccc1NC(=O)CSc1ncccc1C(=O)O | 5% | . | . | . | -14% | -10%
COc1ccc(C(=O)OC(C)C(=O)NC2CCCc3ccccc32)cc1OC (stereo unspecified) | 0% | -52* | ? | -1 | -30% | -16%
COc1ccc(N(C(=O)c2cnccn2)C(C(=O)NC2CCCCC2)c2ccccc2)cc1 (stereo unspecified) | 14% | 17 | 3% | -3 | -8% | 1%
Cc1ccc(-n2nc3cc(C)c(NC(=O)c4ccc(-c5ccccc5)o4)cc3n2)cc1 | 1%[2.28 µM] | . | . | . | -2% | -3%
CCc1ccc(S(=O)(=O)c2nnn3c2nc(N2CCCC2)c2sccc23)cc1 | 3% | . | . | . | -15% | -2%
CCOc1c(S(=O)(=O)NC2CC(C)(C)NC(C)(C)C2)ccc(Cl)c1Cl | -3% | ? | -6% | -16 | ? | ?
COc1ccc(NC(=O)c2oc3ccccc3c2NC(=O)c2cc(OC)c(OC)c(OC)c2)cc1 | 4% | . | . | . | 21µM* | 12µM*
SMILES | TDP1 block | IL1B secr inh | ELG1 DNA repair | Giardia kill | TDP1 cell CPT | DT40 TDP1 no CPT
O=C(NCc1ccccc1Cl)C1CCCN(c2ncnc3onc(-c4ccc(F)cc4)c23)C1 (stereo unspecified) | 6% | . | . | . | ? | 16µM*
COc1ccc(NC(=O)C2=C(C)Nc3c(C(=O)Nc4ccc(C)cc4)cnn3C2c2cc(OC)ccc2OC)cc1 (stereo unspecified) | 5% | . | . | . | -4% | ?
CC1CCN(c2ncnc3c2cnn3Cc2ccc(Cl)cc2)CC1 | -6% | 0 | ? | -7 | 18µM* | 18µM*
COc1ccccc1N1CCN(C(=S)NC(=O)c2ccc([N+](=O)[O-])cc2)CC1 | . | -4 | . | . | 21µM* | 21µM*
CC(=O)NNC(=O)CN1C(=O)/C(=C/c2ccccc2)SC1=S | -4% | -13 | 1% | -11 | -9% | 18%
Cc1cc(C[n+]2cc(Br)ccc2N)c2ncccc2c1 | 4% | -62* | 0% | 8 | 12µM* | 10µM*
C=CCc1ccc(O)c(-c2ccc(O)c(CC=C)c2)c1 | 13% | ? | -13% | 14 | ? | 18µM*
O=C1NC(c2ccc3c(c2)OCO3)Nc2ccccc21 (stereo unspecified) | 1% | 41 | 12% | -9 | 23µM* | 16µM*
CCCCCCCCCCCCCCCCOC[C@H](COP(=O)([O-])OCC[N+](C)(C)C)OC(=O)NC | 7% | . | . | . | ? | ?
Cc1ccc(-n2c(O)c(C=NC3CCS(=O)(=O)C3)c3ccccc3c2=O)c(C)c1 (stereo unspecified) | 3% | . | 0% | -7 | 21µM* | ?
CC1=NN(S(=O)(=O)c2ccc(Cl)cc2Cl)C(=O)c2ccccc2O1 | . | 6 | -11% | -7 | 16µM* | 16µM*
COc1ccc(CN2CCCN(CC(=O)Nc3ccc(Br)cc3F)S2(=O)=O)cc1 | -1% | . | . | . | ? | ?
COc1ccc(C(C[N+](=O)[O-])c2c(-c3ccccc3)cc3ccccn23)c(OC)c1 (stereo unspecified) | -7% | -11 | ? | 11 | 2.9µM* | 5.2µM*
O=C(Nc1ccc2c(c1)OCO2)Nc1ccc2c(c1)OCO2 | 3% | -29 | ? | -14 | -11% | 7%
COc1ccccc1CNC(=O)COC(=O)CSc1ccc(C)c(C)c1 | 2% | 12 | 7% | -1 | -11% | -12%
COc1ccc(C(=O)Nc2ccccc2C(=O)NC(Cc2ccc(O)cc2)C(=O)NNC(=O)c2ccccc2)cc1 (stereo unspecified) | 2% | -14 | 16µM* | -6 | ? | ?
CCN(Cc1ccc(C#CCCO)cc1)CC1CCCN(CCc2cccc(OC)c2)C1 (stereo unspecified) | . | -6 | -11% | 29 | ? | 21µM*
O=C(CCN1C(=O)C2C3C=CC(C4CC34)C2C1=O)Oc1cccc2cccnc12 (stereo unspecified) | 5% | 31 | 2% | -2 | 5.2µM* | 3.3µM*

Screens from PubChem.
